According to publication PMC4336329 (PLoS ONE, 2015):
About 14,000 (4.5%) of roughly 310,000 compounds showed an effect of 50% or more. The effect is printed as a negative number. What follows is part of a selection rich in strong results, with near analogues and random picks from the rest.

Target: human ether-à-go-go-related gene (hERG) potassium channel (human, UniProt Q12809)
Assay: primary screen, population patch clamp on CHO cells stably expressing hERG; higher = less effect of the substance
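Further: peak tail current of the secondary pulse compared with the same well before compound.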

Chain of human ether-à-go-go-related gene (hERG) potassium channel (Q12809 whole entry, looked up): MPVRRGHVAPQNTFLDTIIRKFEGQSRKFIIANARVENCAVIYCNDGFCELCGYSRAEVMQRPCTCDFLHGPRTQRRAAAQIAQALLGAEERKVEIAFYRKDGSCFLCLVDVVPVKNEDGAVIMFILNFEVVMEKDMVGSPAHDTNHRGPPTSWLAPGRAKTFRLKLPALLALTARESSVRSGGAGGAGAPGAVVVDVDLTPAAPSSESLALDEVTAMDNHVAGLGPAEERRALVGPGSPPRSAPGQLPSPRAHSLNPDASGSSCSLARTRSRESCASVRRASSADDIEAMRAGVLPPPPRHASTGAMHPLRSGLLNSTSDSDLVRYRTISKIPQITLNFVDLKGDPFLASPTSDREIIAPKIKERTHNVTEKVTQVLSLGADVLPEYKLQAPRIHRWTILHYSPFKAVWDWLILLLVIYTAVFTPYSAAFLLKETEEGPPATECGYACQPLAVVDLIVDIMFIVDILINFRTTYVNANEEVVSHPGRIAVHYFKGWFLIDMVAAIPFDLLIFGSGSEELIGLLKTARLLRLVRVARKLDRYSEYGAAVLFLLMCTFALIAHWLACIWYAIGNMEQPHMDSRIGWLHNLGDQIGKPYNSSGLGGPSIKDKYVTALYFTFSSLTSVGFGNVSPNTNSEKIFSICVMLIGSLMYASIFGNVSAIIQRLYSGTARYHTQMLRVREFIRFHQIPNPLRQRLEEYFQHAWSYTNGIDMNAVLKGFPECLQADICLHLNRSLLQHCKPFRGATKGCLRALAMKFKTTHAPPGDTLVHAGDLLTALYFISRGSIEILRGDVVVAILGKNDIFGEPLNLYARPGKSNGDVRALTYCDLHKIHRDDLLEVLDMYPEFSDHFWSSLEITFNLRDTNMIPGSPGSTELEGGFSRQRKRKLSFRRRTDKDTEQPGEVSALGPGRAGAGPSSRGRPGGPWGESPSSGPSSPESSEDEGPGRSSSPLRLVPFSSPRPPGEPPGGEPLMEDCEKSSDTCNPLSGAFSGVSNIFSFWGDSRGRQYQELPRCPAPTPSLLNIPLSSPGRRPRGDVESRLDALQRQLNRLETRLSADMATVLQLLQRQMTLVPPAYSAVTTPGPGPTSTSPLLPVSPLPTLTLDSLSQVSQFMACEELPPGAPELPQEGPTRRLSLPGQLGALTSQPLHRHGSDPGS

SMILES | hERG current change (%, negative = inhibition) at 10uM [%]
O=C1CCCN1CCCn1cnc2c([nH]c3ccc(F)cc32)c1=O | -42.2
CN1CCN(Cc2ccc(Sc3ccc(Cl)cc3)c([N+](=O)[O-])c2)CC1 | -80.4
CN1CCN(c2ccc(Cl)cc2NC(=O)/C=C/c2ccc(F)cc2)CC1 | -75.6
CC1(C)CC(=O)c2sc(N3CCCCC3)nc2C1 | -2.83
CC(=O)Nc1ccc(NC(=S)NC(=O)/C=C/c2ccc(Cl)cc2)cc1 | 17.7
CCCN=C(C)c1c(-c2ccccc2)[nH]n(-c2nc3ccccc3s2)c1=O | -7.79
COc1ccc(-c2cc(C(F)(F)F)nc(SCCC(=O)NCc3ccccc3)n2)cc1 | -14.5
O=C(NCC(=O)N1CCN(C(=O)c2ccccc2)CC1)c1ccccc1 | 5.05
CCOC(=O)C1CCN(CC(C)(C)NS(=O)(=O)c2ccccc2)CC1 | 11.5
CCN(CC)CCC(C)OC(c1ccccc1)c1ccccc1.O=C(O)CC(O)(CC(=O)O)C(=O)O (stereo not shown) | -52.2
CN1CCN(CCC(=O)N2c3ccccc3Sc3ccc(Cl)cc32)CC1 | -48.9
CCN(Cc1ccccc1)S(=O)(=O)c1ccc(C(=O)N(CCCN(C)C)c2nc3cc(C)cc(C)c3s2)cc1.Cl | -4.15
CCOc1cc(CN2CCN(c3ccc(C(C)=O)cc3)CC2)ccc1OC | -23.5
CC(C)(C)c1ccc(Cn2nnc3c(=O)[nH]c(C4CCN(C(=O)Cc5cccs5)CC4)nc32)cc1 | -4.81
NC(=O)CSc1nnc(-c2cnccn2)n1Cc1ccco1 | 7.06
CCOC(=O)Cc1nnc(NC(=O)CSc2ccccc2)s1 | 7.53
O=C1CCN(CCc2ccccc2)CCN1CCOc1ccccc1 | -72.8
O=P(O)(CCc1ccccn1)CN1CCOCC1 | 6.28
COCCN(Cc1cn(C)nc1-c1ccccc1F)C(C)C | 15.5
Cc1onc(-c2ccccc2)c1C(=O)NCc1ccc(Cl)cc1 | 13.8
COc1ccc(OC)c(S(=O)(=O)n2nnc3cc(Cl)ccc32)c1 | 4.31
Clc1c(CSc2nc3ccccc3o2)nc2ccccn12 | -20.4

SMILES | hERG current change (%, negative = inhibition) at 10uM [%]
O=C(O)c1ccc2c(c1)S(=O)(=O)c1cc(Cl)ccc1C2=O | 19.5
Cc1ccccc1NCC(=O)N/N=C\c1ccc2c(c1)OCO2 | -0.637
CC(C)c1ccc(/C=N/NC(=O)c2cccc(S(=O)(=O)N3CCOCC3)c2)cc1 | 10.1
O=C(CCCN1C(=O)c2ccccc2C1=O)NCc1ccco1 | 6.15
O=[N+]([O-])c1ccc(-n2nncc2-c2ccc(Cl)cc2)cc1 | -72.7
Cc1sc2ncnc(OCC(=O)NCc3cccs3)c2c1C | 6.03
Cc1cc(C(=O)OCC(=O)Nc2ccc(F)cc2)c(C)n1C1CC1 | 5.51
COC(=O)Nc1ccc(S(=O)(=O)N2CCCc3ccccc32)cc1 | 8.63
O=C(CCC1N=C2c3ccccc3N=C(SCc3ccc(F)cc3)N2C1=O)NCc1ccco1 (stereo not shown) | -70.9
Cc1ccc(CNc2ccc3nnc(-c4ccccc4)n3n2)cc1 | 15.7
O=C(N/C(=C/c1ccc(Br)cc1)C(=O)N1CCCCC1)c1ccccc1F | -40.7
Cc1sc2c(c1C)c(=O)n(-c1ccc(Cl)cc1)c(=O)n2Cc1cc(=O)n2ccccc2n1 | -36.4
CSc1cccc(NC(=O)Nc2ccccc2C(N)=O)c1 | 15.3
Cc1cc(-c2ccccc2)c(C#N)c(SCC(N)=O)n1 | -3.47
CCOC(=O)c1ccc(NC(=O)C2CC(=O)N(c3ccc4c(c3)OCCO4)C2)cc1 (stereo not shown) | 10.7
Cc1cc(OCC(=O)NCCCn2ccnc2)c2c(C)cc(=O)oc2c1 | -22.5
Cc1ccc(S(=O)(=O)c2c(N)n(CCCO)c3nc4ccccc4nc23)cc1 | -21.4
O=C(c1cccc(Cl)c1)N1CCC(N2CCC(C(=O)N3CCCC3)CC2)CC1 | -49.1
Cc1onc(-c2ccccc2)c1C(=O)NC(C)c1ccc2c(c1)OCO2 (stereo not shown) | 27.7
Cc1ccc(-n2nc3c(c2NC(=O)c2ccco2)CS(=O)C3)cc1 (stereo not shown) | -8.69
c1ccc(-c2csc3nnc(SCc4ccc5c(c4)OCO5)n23)cc1 | -71.4
CCOc1cccc2c1OC1(C)CC2NC(=O)N1c1cccc(C(=O)N2CCN(c3ccccn3)CC2)c1 (stereo not shown) | -1.89

SMILES | hERG current change (%, negative = inhibition) at 10uM [%]
Cc1nn(Cc2ccccc2)c(C)c1NC(=O)c1ccc([N+](=O)[O-])cc1[N+](=O)[O-] | -57
Cc1ccc(Nc2nc(N)nc(CN3CCN(Cc4ccc5c(c4)OCO5)CC3)n2)cc1Cl | -81.2
COc1cc2nc(Nc3cccc(F)c3)nc(N)c2cc1OC.Cl | -17.7
CN(C(=O)c1ccc(OC2CCN(CCc3ccccc3)CC2)cc1)C1CCOC1 (stereo not shown) | -25.3
OC(CN1CCc2ccccc2C1)c1ccccc1 (stereo not shown) | -9.09
CC(=O)n1cc([C@H]2C=C(C(=O)N3CCN(Cc4ccccc4)CC3)O[C@@H](OCc3ccc(CO)cc3)C2)c2ccccc21 | -24
O=C(NCc1ccccc1Cl)c1cccc(NC2=NC3CS(=O)(=O)CC3S2)c1 (stereo not shown) | 13.1
COc1ccc([C@H]2CC(=O)C=C(c3cc4ccccc4c4ccccc34)C2)cc1 | 13.6
O=C(NC1CCCN(CCc2ccccc2)C1)c1c(F)cccc1F (stereo not shown) | -46.2
CCC(C)(C)NC(=O)C1c2ccccc2Oc2ccccc21 | 23
CN(CC(=O)Nc1ccccc1C(F)(F)F)C(=O)CC1OC(=O)c2ccccc21 (stereo not shown) | 9.27
CCOc1ccccc1C(=O)NCC(=O)N(C)Cc1cccnc1 | -3.07
Clc1ccc(CNCCc2ccc3c(c2)OCO3)cc1.O=C(O)C(=O)O | -56.1
CC(=O)CCC(=O)N1CCCC(N2CCN(c3cccc(Cl)c3)CC2)C1 (stereo not shown) | -2.63
Cc1cccc(C(CC(=O)N2CCCC2)c2ccccc2)c1O (stereo not shown) | -19.4
O=C(Nc1ccncc1)c1cccc(S(=O)(=O)N2CCOCC2)c1 | -58.4
COc1ccccc1/C=C/CN1CCCC(CCC(=O)NCc2ccccc2F)C1 (stereo not shown) | -65.7
CCCOc1ccc(N2C(=O)CC(N(CCc3ccc(OC)c(OC)c3)C(=O)c3ccccc3)C2=O)cc1 (stereo not shown) | -74.9
CC1CC(C)CN(CCCNC(=O)CN2C(=O)CSc3ccc(S(=O)(=O)N4CCCCC4)cc32)C1 (stereo not shown) | -50.2
COC(=O)c1ccc(NC(=O)c2c(C(=O)Nc3ccccc3)sc3nc(C)cc(=O)n23)cc1 | 15.3
Cc1ccc(CN2C(=O)[C@@H]3Cc4c([nH]c5ccccc45)C(C)(C)N3C2=O)cc1 | 7.62
CC(=O)Nc1cccc(-c2nnc3c4ccccc4c(C)nn23)c1 | -0.564

SMILES | hERG current change (%, negative = inhibition) at 10uM [%]
CCn1c(-c2cccs2)nc2ccccc21 | -11.4
S=c1[nH]nc(Cc2ccccc2)n1Cc1ccco1 | -5.08
CCN(CCCNC(=O)c1nn(C)c2c1CS(=O)(=O)c1ccccc1-2)Cc1ccccc1 | -60.3
COCC1CCCN(C(=O)c2ccc3oc(Cc4ccc(Cl)cc4)nc3c2)C1 (stereo not shown) | -24.7
COc1ccc(S(=O)(=O)NCCSCc2cccc(C)c2)cc1Br | -0.641
OCCC1CN(Cc2ccon2)CCN1CCc1ccccc1 (stereo not shown) | -19.2
CCOC(=O)c1c(C)oc(/N=C/c2ccccc2O)c1C#N | 7.61
O=C(/C=C/c1ccc(Cl)c(Cl)c1)N1CCOCC1 | -1.3
Cl.N=c1c2c(n(Cc3ccccc3)c3c1CCC3)CCC2 | -0.485
Cl.O=C(c1ccccc1)N1CCN(CC(O)COc2cccc3ccccc23)CC1 (stereo not shown) | -28.1
Cc1ccnc(SCCn2c(N3CCN(c4ccccc4)CC3)nc3c2c(=O)[nH]c(=O)n3C)n1 | -17.3
Cc1[nH]c(C)c2c(=O)[nH]ncc12 | 16.6
CCN(CC)CCCn1c2c(c(SCC(=O)Nc3nc4ccccc4s3)nc1=O)CCC2 | -71.2
COc1ccc2sc(N(CCN(C)C)C(=O)c3cc(Cl)sc3Cl)nc2c1.Cl | -0.167
O=C(c1ccc(Cn2cc(Cl)cn2)cc1)N1CCN(c2ccccc2)CC1 | -58.4
Cc1cccc(/C(N)=N/OC(=O)COc2ccc(Cl)c(C)c2)c1 | 13.2
CCN(C(=O)COC(=O)c1cc(-c2ccccc2)nn1-c1ccccc1)C1CCS(=O)(=O)C1 (stereo not shown) | -12.8
COC(=O)CN1C(=O)C(O)(CC(=O)c2cccc(Br)c2)c2ccccc21 (stereo not shown) | -11.7
Nc1ncc([N+](=O)[O-])s1 | 19.6
CCN(CC)C(=O)CC(c1ccc(N(C)C)cc1)c1c(O)cc(OC)cc1OC (stereo not shown) | 18.7
O=C(NC1CCN(Cc2ccc(F)cc2)CC1)c1ccccc1 | -50.2
COc1ccc(CN(C)CC(=O)Nc2ccccc2C(=O)NC2CC2)cc1OC | -21.7
